Source: PubChem
Hits are enriched below; roughly 28% of the tested compounds scored in any of these assays.
D1 mod: D1 CRE-luciferase signal change, two-sided – cell-based, HEK293 D1, dopamine EC30, D1 allosteric modulator project, primary screen; AID 641, 2007; 58,000 tested, 5.9% active; D(1A) dopamine receptor (Homo sapiens), P21728; B-score at 10 µM; dopamine EC30 potentiation; actives deviate in either direction;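 active = luminescence count or its row- and column-corrected plate score outside the 99.7% band of the plate's sample wells, on either side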
CYP2C19 inh: blockers of cytochrome P450 2C19 activity – biochemical, luminescence, ADME assay, primary screen | P33261 | CYP2C19 Supersomes, luciferin-H EGE luminescence, 30 min | AID 778, 2007 | 96,000 tested, 21% active | inhibition, % at 5 µM;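 active = CYP2C19 inhibition above a set limit at 5 µM in the primary screen, cut at about 50% in these data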
DAT uptake mod: changed hDAT dopamine uptake under cocaine IC80, either direction, primary screen, cocaine antagonist project, cell-based, LLC-PK1 hDAT, [14C]-dopamine uptake, MLSMR; Sodium-dependent dopamine transporter (Homo sapiens), Q01959; LLC-PK1 hDAT cells, [14C]-dopamine uptake with cocaine IC80; actives deviate in either direction; B-score at 10 µM; 110,000 tested, 1.3% active; AID 449768, 2010;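 active = Z score or B-score, a plate-position-corrected score, falls beyond the plate's 99.7% confidence bounds, in either direction; inactive = both scores lie inside the 99.7% bounds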
Target sequence (Q01959 whole entry, looked up): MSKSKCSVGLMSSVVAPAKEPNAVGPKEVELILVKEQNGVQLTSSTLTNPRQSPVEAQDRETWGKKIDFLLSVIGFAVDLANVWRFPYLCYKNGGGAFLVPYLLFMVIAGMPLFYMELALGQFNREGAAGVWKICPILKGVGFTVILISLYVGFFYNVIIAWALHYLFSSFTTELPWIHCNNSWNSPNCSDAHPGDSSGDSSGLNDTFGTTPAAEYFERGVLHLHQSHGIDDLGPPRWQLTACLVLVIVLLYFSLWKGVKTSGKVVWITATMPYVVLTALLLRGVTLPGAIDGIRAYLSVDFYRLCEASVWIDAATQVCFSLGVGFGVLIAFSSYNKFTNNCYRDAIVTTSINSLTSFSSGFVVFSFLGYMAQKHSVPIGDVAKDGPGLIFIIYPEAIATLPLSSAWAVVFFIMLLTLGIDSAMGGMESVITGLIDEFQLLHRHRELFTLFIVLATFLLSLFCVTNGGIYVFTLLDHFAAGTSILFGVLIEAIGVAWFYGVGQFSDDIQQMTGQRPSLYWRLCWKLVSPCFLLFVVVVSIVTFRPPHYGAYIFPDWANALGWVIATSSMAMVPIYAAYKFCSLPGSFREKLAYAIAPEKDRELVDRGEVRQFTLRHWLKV
CYP2C19 act: human CYP2C19 activators, primary screen, biochemical, luminescence; Cytochrome P450 2C19 (Homo sapiens), P33261; recombinant CYP2C19, luciferin-H EGE luminescence; active compounds read high; 0 = fully inhibited enzyme, 1 = untreated enzyme; 96,000 tested, under 10 active; activation factor at 5 µM;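 active = activation factor of at least 2 at 5 µM in the primary screen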
CYP2C9 inhib: blockers of cytochrome P450 2C9 activity – biochemical, luminescence, ADME assay, primary screen; inhibition, % at 5 µM; 96,000 tested, 20% active; CYP2C9 Supersomes, luciferin-H conversion; AID 777, 2007;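 active = blocking of liver enzyme CYP2C9 beyond about 50% at 5 µM, limit read from the data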
CYP2C9 act: human CYP2C9 activators, primary screen, biochemical, luminescence; 96,000 tested, 1.4% active; Cytochrome P450 2C9 (Homo sapiens), P11712; recombinant CYP2C9, luciferin-H conversion; active compounds read high; factor 1 = untreated enzyme, 0 = blocked; activation factor at 5 µM; AID 1024, 2008;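 active = activation factor of 2 or more for CYP2C9 at a 5 µM dose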
Of the large screens only hits and unclear results are named; the others gave an inactive call.

O=C(O)CCC(=O)NNC(=O)CCC(=O)NCc1ccccc1	none (no result: D1 mod)
CN(C)S(=O)(=O)N1CCN(S(=O)(=O)N(C)C)CC1	none
CC(=O)OC1=C(O)C(=O)c2ccccc2C1=O	none (no result: D1 mod, CYP2C19 inh, CYP2C19 act, CYP2C9 inhib, CYP2C9 act)
CCCCOC(=O)Nc1nnc(-c2ccccc2OC)s1	CYP2C9 act 4.2
Cc1ccc(C)n1-c1sccc1C(=O)O	none (no result: D1 mod)
CCCS(=O)(=O)N1CCN(C(=O)COc2ccc(OC)cc2)CC1	none (no result: D1 mod)
CCOc1ccccc1NC(=O)c1c(NC(=O)CNCc2ccco2)sc2c1CCC2	none (no result: DAT uptake mod)
O=C(Nc1cc(C(F)(F)F)ccc1N1CCOCC1)c1ccc(F)cc1	CYP2C19 inh 76.6 (no result: D1 mod)
Cc1cc(C)n(C(=O)c2ccc(NC(=O)C3CC3)cc2)n1	CYP2C9 act 2.2
COC(=O)c1c(NC(=O)c2c(-c3ccccc3Cl)noc2C)sc2c1CCC2	CYP2C19 inh 74.1, CYP2C9 inhib 98.4 (no result: D1 mod, DAT uptake mod)
Cn1c(-c2ccccc2)cc2c3no[n+]([O-])c3ccc21	CYP2C19 inh 80.3
O=C(NC1CCCC1)C(c1ccc(O)cc1)N(CC1CCCO1)C(=O)C1COc2ccccc2O1 (stereo not drawn)	CYP2C19 inh 55.9, CYP2C9 inhib 69.6
O=c1ccc2cc(S(=O)(=O)N3CCOCC3)ccc2o1	none
Cc1ccc(OCc2nc(C#N)c(N3CCN(Cc4ccccc4)CC3)o2)cc1	CYP2C19 inh 68, CYP2C9 inhib 84
Cc1ccc(-c2cc(C(=O)NCCCn3ccnc3)c3cc(Br)ccc3n2)o1	CYP2C19 inh 94, CYP2C9 inhib 100
CCC1(CC)C(=O)C2=C3C1[C@H](C(=O)OC)C=C(C(=O)OC)C[C@H]3[C@H]1C(=O)N(CC(=O)OC)C(=O)[C@H]1[C@H]2C (stereo partly drawn)	none (no result: D1 mod, CYP2C19 inh, CYP2C19 act, CYP2C9 inhib, CYP2C9 act)
O=C(CN(Cc1ccccc1F)C(=O)Cn1nnc(-c2cccs2)n1)NC1CCCCC1	none (no result: D1 mod)
Cc1cc(C)c2c(n1)sc1c(=O)[nH]c(SCc3ccccc3)nc12	CYP2C9 inhib 64 (no result: D1 mod)
CC(C)CCNC(=O)CN(C(=O)CCC(=O)Nc1ccccn1)c1ccc2c(c1)OCCO2	none (no result: D1 mod, CYP2C19 inh, CYP2C19 act, CYP2C9 inhib, CYP2C9 act)
CCCOC(=O)CSc1nnc(-c2ccccc2Cl)o1	CYP2C19 inh 67
Cc1cccc(NC(=O)CCCN2C(=O)c3ccccc3C2=O)n1	none (no result: D1 mod)
COc1ccc(C2CC(C(F)(F)F)n3nc(C(=O)NCc4c(C)nn(C)c4C)c(Cl)c3N2)cc1 (stereo not drawn)	D1 mod -3.07
CC(=O)c1cccc(Nc2nc(-c3cccc([N+](=O)[O-])c3)cs2)c1	CYP2C9 inhib 57 (no result: D1 mod)
Cc1cccc(CNc2ccc(C(CC(N)=O)NC(=O)c3cccc(Br)c3)cc2[N+](=O)[O-])c1 (stereo not drawn)	none (no result: D1 mod, CYP2C19 inh, CYP2C19 act, CYP2C9 inhib, CYP2C9 act)
O=C1NC(c2ccco2)Nc2sc3c(c21)CCN(Cc1ccccc1)C3 (stereo not drawn)	CYP2C9 inhib 69
CCOC(=O)c1nnn(-c2nc(OC)nc(N3CCCCC3)n2)c1-c1ccccc1	CYP2C19 inh 80, CYP2C9 inhib 56 (no result: D1 mod)
CSc1ccccc1NC(=O)CN(Cc1ccc(Cl)cc1)S(C)(=O)=O	none
CN(CC(=O)NCCC1=CCCCC1)S(=O)(=O)c1ccc2c(c1)c(=O)n(C)c(=O)n2C	none
O=C(O)CN1C(=O)SC(Nc2ccc(C(=O)O)cc2)C1=O (stereo not drawn)	none (no result: D1 mod)
Cc1ccc(NC(=O)c2cc(S(=O)(=O)c3ccccc3)ccc2Cl)cc1	CYP2C9 inhib 73 (no result: D1 mod)
CN(C)c1ncc(S(=O)(=O)c2ccccc2)c(-c2ccccc2Cl)n1	CYP2C19 inh 76 (no result: D1 mod)
CCOc1cc(CNC(=O)CN2C(=O)c3ccccc3S2(=O)=O)ccc1OC	none
CC(C)CCNC(=O)CN(C(=O)CCC(=O)Nc1ccccn1)c1ccc2c(c1)OCO2	CYP2C9 inhib 58.2 (no result: D1 mod)
CCOc1cc(/C=N/NC(=O)COc2ccccc2C)ccc1OC(=O)c1cccs1	none (no result: D1 mod)
COc1ccc(S(=O)(=O)N2CCCC(C(=O)NC3CCCCC3)C2)cc1 (stereo not drawn)	none
COc1cccc(C2=NOC(C(=O)N3CCc4ccccc4C3)C2)c1 (stereo not drawn)	none (no result: CYP2C19 inh, CYP2C19 act, CYP2C9 inhib, CYP2C9 act)
COc1ccc(OC)c(N)c1	none (no result: DAT uptake mod)
COc1ccc(-c2noc(CCC(=O)Nc3ccc4c(c3)OCCO4)n2)cc1	CYP2C19 inh 66, CYP2C9 inhib 76
Cc1cc(C)c2nc(-c3ccccn3)cc(C(=O)Nc3cc(C)on3)c2c1	none
CCCCCC(=O)Nc1ccc2oc(-c3cccnc3)nc2c1	none
COC(=O)c1cc(NC(=O)c2nccnc2C(=O)O)cc(C(=O)OC)c1	none (no result: D1 mod)
O=C(CSc1nnc(SCC(=O)c2ccco2)s1)c1ccco1	none (no result: D1 mod)
CCOC(=O)c1cccc(NC(=O)CCS(=O)(=O)c2cccs2)c1	CYP2C19 inh 72.4, CYP2C9 inhib 88.7
Cc1ccc2c(c1)CN1CN2Cc2cc(C)ccc21	CYP2C19 inh 54
C#CCOCCOCCOCCNc1nc(N2CCN(C(=O)C([C@@H](C)CC)n3cc(C(N)CC(C)C)nn3)CC2)nc(N2CCN(C(=O)[C@H](CCCCN)n3cc(C(N)COC(=O)C(F)(F)F)nn3)CC2)n1 (stereo partly drawn)	none (no result: D1 mod, CYP2C19 inh, CYP2C19 act, CYP2C9 inhib, CYP2C9 act)
Cc1ccc(Nc2nc3c(c(=O)[nH]c(=O)n3C)n2Cc2ccc(F)cc2)cc1	none (no result: D1 mod, CYP2C19 inh, CYP2C19 act, CYP2C9 inhib, CYP2C9 act)
Cc1ccc(N2CCN(C(=O)CNS(=O)(=O)c3ccc(Br)s3)CC2C)cc1 (stereo not drawn)	CYP2C19 inh 52 (no result: DAT uptake mod)
COC(=O)c1ccc(OC)cc1OCC(=O)N1CCN(c2ccc(F)cc2)CC1	CYP2C19 inh 64 (no result: D1 mod)
O=C(CSc1nc2ccccc2s1)Nc1nccs1	CYP2C19 inh 52.9 (no result: D1 mod)
CC(C)C1O/C(=N/C(=O)Nc2ccc(Cl)c(Cl)c2)NC1=O (stereo not drawn)	none
O=C(CSc1n[nH]c(-c2ccco2)n1)Nc1sc2c(c1C(=O)Nc1ccccc1)CCCC2	CYP2C9 inhib 84.1
C#CCOCCOCCOCCNc1nc(N2CCN(C(=O)[C@H]([C@@H](C)O)n3cc(CCCCN)nn3)CC2)nc(N2CCN(C(=O)[C@H]([C@@H](C)CC)n3cc(CCCN=C(N)N)nn3)CC2)n1	none (no result: D1 mod, CYP2C19 inh, CYP2C19 act, CYP2C9 inhib, CYP2C9 act)
CC1(C)Cc2c(C#N)c(NCCc3ccccc3)nc(-c3ccco3)c2CO1	CYP2C9 inhib 70.1 (no result: D1 mod)
CC1=Nn2c(nnc2-c2n[nH]c3c2CCC3)SC1	DAT uptake mod -8
O=C(CNC(=O)/C(=C\c1ccc(F)cc1)NC(=O)c1ccccc1)OCc1ccccc1	CYP2C19 inh 71.4 (no result: D1 mod)
Cc1c(O)nc(SC2CC(=O)N(c3ccccc3)C2=O)[nH]c1=O (stereo not drawn)	none
Cc1ccc(OCCCOc2cccc3cccnc23)cc1C	CYP2C19 inh 72, CYP2C9 act 2.8 (no result: D1 mod)
COc1cc(NC(=O)CN2C(=O)c3ccccc3S2(=O)=O)c(OC)cc1Cl	CYP2C19 inh 67, CYP2C9 inhib 52
O=C(NCC(=O)N(Cc1ccccc1)C(C(=O)NCC1CCCO1)c1ccccc1)c1cccs1 (stereo not drawn)	none (no result: D1 mod)
Cc1ccc(Nc2nc(N)nc(CN3CCN(C)CC3)n2)cc1C	none
